How the values were obtained:
Experiment in all cases: DAPPL (digital affinity profiling via proximity ligation, sequencing); 10 mM Tris-HCl pH 7.5, 50 mM NaCl, 1 mM DTT, 4% glycerol, room temperature, 30 min; GST-TFs on glutathione beads, 16-mer random dsDNA library, 0.1% formaldehyde crosslink after washing; high values mean tight binding
FEV = molecular target: T1, FEV (Homo sapiens, UniProt Q99581 1-238); settings: protein: recombinant; tags: N-terminal GST; dsDNA, one strand shown
T1 sequence: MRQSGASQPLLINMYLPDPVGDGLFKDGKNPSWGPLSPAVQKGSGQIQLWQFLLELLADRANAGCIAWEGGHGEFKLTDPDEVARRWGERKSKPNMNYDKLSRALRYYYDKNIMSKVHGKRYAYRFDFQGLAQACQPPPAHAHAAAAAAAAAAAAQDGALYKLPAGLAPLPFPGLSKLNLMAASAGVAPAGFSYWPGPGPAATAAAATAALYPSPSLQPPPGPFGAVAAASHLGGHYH
How it was run: (§1)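 Sequencing on an Illumina NextSeq500 followed washing, crosslinking with 0.1% formaldehyde, proximity ligation (BsaI/T4 ligase, 1 h, 37 °C) and PCR amplification of pools that had been incubated for 30 min at room temperature with 200 nmole of a random double-stranded 16-mer DNA library in Tris/NaCl/DTT/glycerol buffer. Each pool held DNA-barcoded human transcription factors, expressed in yeast as GST fusions and captured on glutathione beads, plus a tag-only sample. Binding signal is a hexamer's read frequency for a factor divided by its frequency in the tag-only sample.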

ETV5 = ETV5 (Homo sapiens, UniProt P41161 1-510); settings: protein: recombinant; tags: N-terminal GST; dsDNA, one strand shown
How it was run: as §1

HSF1 = HSF1 (Homo sapiens, UniProt Q00613 1-529); settings: protein: recombinant; tags: N-terminal GST; chain copies: 3; dsDNA, one strand shown
How it was run: as §1

ELF4 = ELF4 (Homo sapiens, UniProt Q99607 1-663); settings: protein: recombinant; tags: N-terminal GST; dsDNA, one strand shown
How it was run: as §1

ELK4 = molecular target: T2, ELK4 (Homo sapiens, UniProt P28324-2 1-405); settings: protein: recombinant; tags: N-terminal GST; dsDNA, one strand shown
T2 sequence: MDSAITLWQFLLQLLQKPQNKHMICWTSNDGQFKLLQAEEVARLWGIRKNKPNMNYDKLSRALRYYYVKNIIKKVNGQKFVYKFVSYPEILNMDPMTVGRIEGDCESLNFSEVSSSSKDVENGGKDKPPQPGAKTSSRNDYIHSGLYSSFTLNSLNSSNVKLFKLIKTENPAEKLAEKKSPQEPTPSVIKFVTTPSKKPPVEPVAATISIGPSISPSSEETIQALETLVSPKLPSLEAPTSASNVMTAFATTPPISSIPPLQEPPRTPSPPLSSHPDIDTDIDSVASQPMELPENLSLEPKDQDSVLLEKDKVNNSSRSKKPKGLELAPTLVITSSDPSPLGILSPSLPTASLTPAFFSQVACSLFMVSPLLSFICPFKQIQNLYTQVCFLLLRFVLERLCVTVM
How it was run: as §1

ELF3 = molecular target: T3, ELF3 (Homo sapiens, UniProt P78545 1-371); settings: protein: recombinant; tags: N-terminal GST; dsDNA, one strand shown
T3 sequence: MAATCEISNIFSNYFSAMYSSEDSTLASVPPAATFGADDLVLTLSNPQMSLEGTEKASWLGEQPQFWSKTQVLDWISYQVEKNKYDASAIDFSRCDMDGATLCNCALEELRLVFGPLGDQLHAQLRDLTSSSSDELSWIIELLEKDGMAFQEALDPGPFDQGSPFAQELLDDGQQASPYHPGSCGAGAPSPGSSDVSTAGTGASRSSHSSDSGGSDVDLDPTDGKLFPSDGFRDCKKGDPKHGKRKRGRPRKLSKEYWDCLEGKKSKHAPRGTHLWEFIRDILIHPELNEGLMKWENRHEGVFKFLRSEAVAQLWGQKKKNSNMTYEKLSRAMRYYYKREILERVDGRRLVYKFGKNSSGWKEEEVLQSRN
How it was run: as §1

CRX = CRX (Homo sapiens, UniProt O43186 1-299); settings: protein: recombinant; tags: N-terminal GST; dsDNA, one strand shown
How it was run: as §1

ETV1 = ETV1 (Homo sapiens, UniProt P50549 1-477); settings: protein: recombinant; tags: N-terminal GST; dsDNA, one strand shown
How it was run: as §1

ERF = molecular target: T4, ERF (Homo sapiens, UniProt P50548 1-548); settings: protein: recombinant; tags: N-terminal GST; dsDNA, one strand shown
T4 sequence: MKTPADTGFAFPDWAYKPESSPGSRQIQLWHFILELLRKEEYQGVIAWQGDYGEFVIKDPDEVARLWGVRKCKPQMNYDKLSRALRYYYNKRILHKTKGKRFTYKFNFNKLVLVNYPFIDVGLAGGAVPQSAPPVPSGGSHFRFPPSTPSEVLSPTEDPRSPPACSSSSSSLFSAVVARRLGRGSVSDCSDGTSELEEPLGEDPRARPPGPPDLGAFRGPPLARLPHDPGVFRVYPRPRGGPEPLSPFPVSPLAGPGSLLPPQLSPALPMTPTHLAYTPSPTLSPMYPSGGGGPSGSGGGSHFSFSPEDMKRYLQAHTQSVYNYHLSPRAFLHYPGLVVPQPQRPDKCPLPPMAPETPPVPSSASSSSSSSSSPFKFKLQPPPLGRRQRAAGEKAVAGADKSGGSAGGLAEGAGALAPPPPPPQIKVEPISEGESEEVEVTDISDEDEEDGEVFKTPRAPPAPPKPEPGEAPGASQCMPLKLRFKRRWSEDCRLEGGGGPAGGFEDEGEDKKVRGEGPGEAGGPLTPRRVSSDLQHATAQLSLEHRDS
How it was run: as §1

ETV3L = molecular target: T5, ETV3L (Homo sapiens, UniProt Q6ZN32 1-361); settings: protein: recombinant; tags: N-terminal GST; dsDNA, one strand shown
T5 sequence: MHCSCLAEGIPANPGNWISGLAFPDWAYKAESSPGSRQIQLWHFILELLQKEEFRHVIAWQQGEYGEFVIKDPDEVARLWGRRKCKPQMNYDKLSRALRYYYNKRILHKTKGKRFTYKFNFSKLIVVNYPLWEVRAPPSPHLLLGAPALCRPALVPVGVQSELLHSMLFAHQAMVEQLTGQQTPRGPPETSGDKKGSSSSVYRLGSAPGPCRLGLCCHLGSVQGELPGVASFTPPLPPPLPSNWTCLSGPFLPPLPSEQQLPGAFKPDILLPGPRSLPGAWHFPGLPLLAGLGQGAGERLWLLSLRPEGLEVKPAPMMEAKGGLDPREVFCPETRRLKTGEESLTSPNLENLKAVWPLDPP
How it was run: as §1

ETS2 = molecular target: T6, ETS2 (Homo sapiens, UniProt P15036 1-469); settings: protein: recombinant; tags: N-terminal GST; dsDNA, one strand shown
T6 sequence: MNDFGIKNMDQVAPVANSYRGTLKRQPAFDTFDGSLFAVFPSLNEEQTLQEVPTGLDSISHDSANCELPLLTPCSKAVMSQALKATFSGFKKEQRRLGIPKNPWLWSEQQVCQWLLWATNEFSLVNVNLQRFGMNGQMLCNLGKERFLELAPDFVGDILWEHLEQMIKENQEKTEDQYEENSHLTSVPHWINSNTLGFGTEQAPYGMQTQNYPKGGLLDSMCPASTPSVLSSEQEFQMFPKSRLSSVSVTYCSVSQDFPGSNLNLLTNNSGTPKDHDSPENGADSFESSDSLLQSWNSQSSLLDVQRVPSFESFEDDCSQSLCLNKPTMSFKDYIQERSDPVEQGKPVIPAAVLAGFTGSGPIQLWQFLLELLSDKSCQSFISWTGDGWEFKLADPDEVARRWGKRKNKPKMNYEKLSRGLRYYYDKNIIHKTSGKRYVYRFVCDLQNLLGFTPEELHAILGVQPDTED
How it was run: as §1

SPDEF = molecular target: T7, SPDEF (Homo sapiens, UniProt O95238 1-335); settings: protein: recombinant; tags: N-terminal GST; dsDNA, one strand shown
T7 sequence: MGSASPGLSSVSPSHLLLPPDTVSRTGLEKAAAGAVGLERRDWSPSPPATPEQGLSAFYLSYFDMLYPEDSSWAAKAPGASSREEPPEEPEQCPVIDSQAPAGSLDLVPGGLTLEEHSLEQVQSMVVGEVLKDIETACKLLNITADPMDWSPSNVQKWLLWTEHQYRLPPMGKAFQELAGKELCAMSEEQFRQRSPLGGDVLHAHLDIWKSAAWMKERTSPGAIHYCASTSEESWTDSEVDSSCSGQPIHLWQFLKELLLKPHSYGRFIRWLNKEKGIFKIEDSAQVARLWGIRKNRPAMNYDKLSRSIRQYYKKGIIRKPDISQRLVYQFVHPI
How it was run: as §1

ETV7 = molecular target: T8, ETV7 (Homo sapiens, UniProt Q9Y603 1-341); settings: protein: recombinant; tags: N-terminal GST; dsDNA, one strand shown
T8 sequence: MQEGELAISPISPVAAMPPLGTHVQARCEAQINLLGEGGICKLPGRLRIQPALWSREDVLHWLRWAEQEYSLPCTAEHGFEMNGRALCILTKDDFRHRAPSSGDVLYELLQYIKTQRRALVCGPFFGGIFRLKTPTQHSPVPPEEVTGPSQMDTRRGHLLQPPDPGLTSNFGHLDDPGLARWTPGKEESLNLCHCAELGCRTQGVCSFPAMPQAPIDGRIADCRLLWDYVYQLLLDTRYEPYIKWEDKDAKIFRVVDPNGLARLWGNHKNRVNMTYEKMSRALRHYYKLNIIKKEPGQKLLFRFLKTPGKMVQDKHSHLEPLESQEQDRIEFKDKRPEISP
How it was run: as §1

ELF5 = molecular target: T9, ELF5 (Homo sapiens, UniProt Q9UKW6-2 1-255); settings: protein: recombinant; tags: N-terminal GST; dsDNA, one strand shown
T9 sequence: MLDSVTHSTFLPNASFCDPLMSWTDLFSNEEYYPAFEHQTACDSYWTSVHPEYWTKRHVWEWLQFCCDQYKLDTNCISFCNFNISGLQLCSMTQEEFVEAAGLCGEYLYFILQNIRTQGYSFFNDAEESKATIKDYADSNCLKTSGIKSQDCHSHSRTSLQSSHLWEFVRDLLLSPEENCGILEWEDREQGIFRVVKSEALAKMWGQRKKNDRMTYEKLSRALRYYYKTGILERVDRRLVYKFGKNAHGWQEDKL
How it was run: as §1

ETV3 = molecular target: T10, ETV3 (Homo sapiens, UniProt P41162-2 1-143); settings: protein: recombinant; tags: N-terminal GST; dsDNA, one strand shown
T10 sequence: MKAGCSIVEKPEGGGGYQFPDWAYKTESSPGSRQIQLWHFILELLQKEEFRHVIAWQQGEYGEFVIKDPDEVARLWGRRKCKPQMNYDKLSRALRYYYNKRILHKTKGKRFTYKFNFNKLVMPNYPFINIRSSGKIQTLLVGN
How it was run: as §1

ETV6 = ETV6 (Homo sapiens, UniProt P41212 1-452); settings: protein: recombinant; tags: N-terminal GST; dsDNA, one strand shown
How it was run: as §1

Sequence of HSF1 (Q00613 whole entry): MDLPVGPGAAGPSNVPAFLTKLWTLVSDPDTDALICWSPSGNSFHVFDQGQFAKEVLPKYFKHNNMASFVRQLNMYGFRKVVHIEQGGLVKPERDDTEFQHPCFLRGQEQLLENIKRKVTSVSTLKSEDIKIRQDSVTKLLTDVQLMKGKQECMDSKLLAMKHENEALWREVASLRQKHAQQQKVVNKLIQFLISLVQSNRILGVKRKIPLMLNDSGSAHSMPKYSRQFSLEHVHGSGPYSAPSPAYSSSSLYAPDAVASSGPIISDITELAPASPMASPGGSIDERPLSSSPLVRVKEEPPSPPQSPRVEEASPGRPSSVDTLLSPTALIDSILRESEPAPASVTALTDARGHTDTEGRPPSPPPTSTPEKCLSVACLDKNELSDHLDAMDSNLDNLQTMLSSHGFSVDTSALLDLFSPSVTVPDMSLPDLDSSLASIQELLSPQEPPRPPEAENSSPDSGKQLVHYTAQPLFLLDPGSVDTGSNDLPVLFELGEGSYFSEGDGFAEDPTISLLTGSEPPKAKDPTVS
Sequence of ELF4 (Q99607 whole entry): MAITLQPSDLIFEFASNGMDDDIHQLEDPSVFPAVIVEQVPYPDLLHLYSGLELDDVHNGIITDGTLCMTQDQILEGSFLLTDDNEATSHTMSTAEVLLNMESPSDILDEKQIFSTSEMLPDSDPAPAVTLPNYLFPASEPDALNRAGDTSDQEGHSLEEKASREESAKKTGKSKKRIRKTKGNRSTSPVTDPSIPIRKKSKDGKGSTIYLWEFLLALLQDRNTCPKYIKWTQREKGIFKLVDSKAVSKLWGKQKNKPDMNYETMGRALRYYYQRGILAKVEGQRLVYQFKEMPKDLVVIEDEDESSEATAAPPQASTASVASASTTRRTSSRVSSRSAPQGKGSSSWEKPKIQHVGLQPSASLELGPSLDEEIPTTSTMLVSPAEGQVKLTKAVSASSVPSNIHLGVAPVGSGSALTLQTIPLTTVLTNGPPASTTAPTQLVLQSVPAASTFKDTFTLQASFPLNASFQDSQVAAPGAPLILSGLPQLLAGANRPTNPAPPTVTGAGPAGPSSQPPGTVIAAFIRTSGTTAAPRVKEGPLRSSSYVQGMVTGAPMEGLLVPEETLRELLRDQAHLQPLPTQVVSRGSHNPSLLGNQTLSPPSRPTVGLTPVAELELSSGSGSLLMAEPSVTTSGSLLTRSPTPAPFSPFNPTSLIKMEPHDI
Sequence of ETV1 (P50549 whole entry): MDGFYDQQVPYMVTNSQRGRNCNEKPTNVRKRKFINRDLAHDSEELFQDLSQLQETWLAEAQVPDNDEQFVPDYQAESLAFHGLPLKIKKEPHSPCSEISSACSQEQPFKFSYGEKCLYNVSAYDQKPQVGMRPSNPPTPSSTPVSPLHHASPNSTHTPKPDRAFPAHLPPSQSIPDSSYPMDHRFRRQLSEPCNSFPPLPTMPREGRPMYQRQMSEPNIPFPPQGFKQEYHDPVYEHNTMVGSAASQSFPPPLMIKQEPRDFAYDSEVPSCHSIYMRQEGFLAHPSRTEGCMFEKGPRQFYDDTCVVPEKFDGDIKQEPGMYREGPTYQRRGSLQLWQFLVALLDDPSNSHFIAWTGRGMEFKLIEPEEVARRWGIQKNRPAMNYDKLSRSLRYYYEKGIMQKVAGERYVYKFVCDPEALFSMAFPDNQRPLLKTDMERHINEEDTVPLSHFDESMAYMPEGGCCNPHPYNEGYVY
Sequence of ETV5 (P41161 whole entry): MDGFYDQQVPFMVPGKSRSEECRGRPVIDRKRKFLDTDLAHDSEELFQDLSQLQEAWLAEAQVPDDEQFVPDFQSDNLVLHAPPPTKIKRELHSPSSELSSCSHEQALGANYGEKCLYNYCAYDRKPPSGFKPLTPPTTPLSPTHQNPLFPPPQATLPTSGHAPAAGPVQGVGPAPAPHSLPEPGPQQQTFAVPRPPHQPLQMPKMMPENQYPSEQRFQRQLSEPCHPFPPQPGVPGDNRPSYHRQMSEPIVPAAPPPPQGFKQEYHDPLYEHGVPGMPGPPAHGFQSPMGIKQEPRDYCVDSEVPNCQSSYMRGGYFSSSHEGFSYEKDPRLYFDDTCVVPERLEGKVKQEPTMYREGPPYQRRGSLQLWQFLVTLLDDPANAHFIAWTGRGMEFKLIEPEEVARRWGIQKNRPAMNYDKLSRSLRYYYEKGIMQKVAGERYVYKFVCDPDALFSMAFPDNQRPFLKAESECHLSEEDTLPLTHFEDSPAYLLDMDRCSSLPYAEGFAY
Sequence of CRX (O43186 whole entry): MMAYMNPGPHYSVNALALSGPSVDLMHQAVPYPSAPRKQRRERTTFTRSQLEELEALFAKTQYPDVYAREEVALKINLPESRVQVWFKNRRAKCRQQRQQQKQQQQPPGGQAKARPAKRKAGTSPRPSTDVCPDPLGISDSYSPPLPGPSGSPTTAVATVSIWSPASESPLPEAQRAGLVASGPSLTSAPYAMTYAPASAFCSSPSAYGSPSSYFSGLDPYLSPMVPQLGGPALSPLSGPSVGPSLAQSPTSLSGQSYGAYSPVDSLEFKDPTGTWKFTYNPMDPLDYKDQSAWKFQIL
Sequence of ETV6 (P41212 whole entry): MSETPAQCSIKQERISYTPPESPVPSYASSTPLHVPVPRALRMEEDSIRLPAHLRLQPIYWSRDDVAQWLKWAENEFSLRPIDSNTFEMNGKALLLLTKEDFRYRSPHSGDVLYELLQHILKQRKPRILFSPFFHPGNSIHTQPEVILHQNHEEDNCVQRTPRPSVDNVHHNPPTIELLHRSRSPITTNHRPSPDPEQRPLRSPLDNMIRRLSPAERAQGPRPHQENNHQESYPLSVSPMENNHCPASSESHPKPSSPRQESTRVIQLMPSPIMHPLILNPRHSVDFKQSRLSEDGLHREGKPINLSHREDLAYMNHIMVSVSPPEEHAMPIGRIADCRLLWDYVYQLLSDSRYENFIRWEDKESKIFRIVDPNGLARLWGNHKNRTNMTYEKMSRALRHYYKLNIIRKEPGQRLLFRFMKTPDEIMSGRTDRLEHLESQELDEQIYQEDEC

| Sequence | binding signal (FEV) | binding signal (ETV5) | binding signal (HSF1) | binding signal (ELF4) | binding signal (ELK4) | binding signal (ELF3) | binding signal (CRX) | binding signal (ETV1) | binding signal (ERF) | binding signal (ETV3L) | binding signal (ETS2) | binding signal (SPDEF) | binding signal (ETV7) | binding signal (ELF5) | binding signal (ETV3) | binding signal (ETV6) |
| --- | --- | --- | --- | --- | --- | --- | --- | --- | --- | --- | --- | --- | --- | --- | --- | --- |
| GGTAAT | 1.09 fold enrichment (6-mer frequency, TF over GST control) | 1.13 fold enrichment (6-mer frequency, TF over GST control) | 1.27 fold enrichment (6-mer frequency, TF over GST control) | 1.08 fold enrichment (6-mer frequency, TF over GST control) | 1.21 fold enrichment (6-mer frequency, TF over GST control) | 1.17 fold enrichment (6-mer frequency, TF over GST control) | 1.76 fold enrichment (6-mer frequency, TF over GST control) | 1.19 fold enrichment (6-mer frequency, TF over GST control) | 1.13 fold enrichment (6-mer frequency, TF over GST control) | 1.06 fold enrichment (6-mer frequency, TF over GST control) | 1.08 fold enrichment (6-mer frequency, TF over GST control) | 1.11 fold enrichment (6-mer frequency, TF over GST control) | 1.14 fold enrichment (6-mer frequency, TF over GST control) | 1.16 fold enrichment (6-mer frequency, TF over GST control) | 1.06 fold enrichment (6-mer frequency, TF over GST control) | 1.16 fold enrichment (6-mer frequency, TF over GST control) |
| ATCGCA | 1.01 fold enrichment (6-mer frequency, TF over GST control) | 1 fold enrichment (6-mer frequency, TF over GST control) | 1.03 fold enrichment (6-mer frequency, TF over GST control) | 1.12 fold enrichment (6-mer frequency, TF over GST control) | 1.06 fold enrichment (6-mer frequency, TF over GST control) | – | 1.17 fold enrichment (6-mer frequency, TF over GST control) | 1.06 fold enrichment (6-mer frequency, TF over GST control) | 1.06 fold enrichment (6-mer frequency, TF over GST control) | 1 fold enrichment (6-mer frequency, TF over GST control) | 1.02 fold enrichment (6-mer frequency, TF over GST control) | – | 1.03 fold enrichment (6-mer frequency, TF over GST control) | – | 1.03 fold enrichment (6-mer frequency, TF over GST control) | – |

— paper PMC7862700, “An all-to-all approach to the identification of sequence-specific readers for epigenetic DNA modifications on cytosine”
